PKA kinase inh – inhibitors of human PKA kinase activity, primary screen, biochemical, ATP-depletion luminescence, Kemptide substrate; PKA Kemptide phosphorylation, Kinase-Glo ATP luminescence; inhibition, % at 6 µM; actives 0.1% (n = 65,000);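 active means inhibition above the screen-wide mean inhibition plus 3 SD, cut at about 21% in these data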
ROCK2 inh – inhibitors of human ROCK2 kinase, primary screen, biochemical, high-throughput, luminescence; inhibition, % at 6 µM; actives 0.35% (n = 60,000); purified ROCK2, Kinase-Glo ATP depletion luminescence;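 active means inhibition above the screen-wide mean inhibition plus 3 SD, cut at about 18% in these data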
PLK1 inh – human PLK1 kinase inhibitors, primary screen, biochemical, TR-FRET. Serine/threonine-protein kinase PLK1 (Homo sapiens), P53350. recombinant PLK1 kinase, TR-FRET peptide phosphorylation. inhibition, % at 10 µM. actives 0.53% (n = 97,000). AID 619, 2007;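 active means inhibition of 50% or more in the single-concentration screen; inactive means inhibition below 50%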
Plk1 PBD FP – Plk1 polo box domain binding inhibitors, primary screen, biochemical, fluorescence polarization; Serine/threonine-protein kinase PLK1 (Homo sapiens), P53350; Plk1 PBD phosphopeptide binding; inhibition, %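 (tested at about 20 µM)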; actives 0.13% (n = 97,000); in the data active means inhibition above about 34%, passing the limit was not always enough
FAK inh – FAK kinase inhibitors, primary screen, biochemical; Focal adhesion kinase 1 (Homo sapiens), Q05397; actives 0.84% (n = 97,000); inhibition, %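 (tested at 7 µM)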; biochemical FAK kinase activity assay; in the data active means inhibition above about 19%
JNK3 inh – JNK3 kinase activity inhibitors, primary screen, biochemical, human, purified enzyme; Mitogen-activated protein kinase 10 (Homo sapiens), P53779; HTS; inhibition, % at 8 µM; actives 0.61% (n = 60,000); AID 746, 2007; in the data active means inhibition above about 17%
Target sequence (P53779 whole entry, looked up): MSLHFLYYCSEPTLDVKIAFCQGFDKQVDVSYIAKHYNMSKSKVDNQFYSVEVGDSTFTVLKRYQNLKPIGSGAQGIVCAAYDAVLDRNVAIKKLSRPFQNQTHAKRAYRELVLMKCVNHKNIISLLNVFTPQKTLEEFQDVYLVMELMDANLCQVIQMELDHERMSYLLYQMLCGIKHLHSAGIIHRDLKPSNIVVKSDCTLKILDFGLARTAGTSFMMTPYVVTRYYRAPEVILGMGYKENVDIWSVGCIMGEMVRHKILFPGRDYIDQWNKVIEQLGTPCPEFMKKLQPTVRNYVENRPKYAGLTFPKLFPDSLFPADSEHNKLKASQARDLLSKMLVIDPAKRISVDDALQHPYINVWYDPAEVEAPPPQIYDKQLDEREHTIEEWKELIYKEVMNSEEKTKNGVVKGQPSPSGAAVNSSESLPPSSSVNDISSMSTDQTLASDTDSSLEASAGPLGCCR
PLK1 inh conf – PLK1 kinase activity inhibitors, confirmation, biochemical, TR-FRET, duplicate runs; recombinant PLK1 kinase, TR-FRET peptide phosphorylation; inhibition, % at 10 µM; shares compounds with PLK1 inh; actives 20% (n = 210);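 active means inhibition at or above 50% in each of two repeat confirmation tests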
TR-FRET interf – compound interference with Plk1 assay readout, artefact control for Plk1 kinase inhibitor project, biochemical, TR-FRET, compound added post-reaction | shares compounds with PLK1 inh | inhibition (interference), % at 10 µM | 210 tested, under 10 active;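 active means both duplicate runs show 50% or greater inhibition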
Large screens that a line does not name were inactive (follow-up assays come after a bar, where shown). An excerpt weighted towards active compounds, which were near 1.5% of everything screened.

Cc1ccc(SCC(=O)Nc2cccc(NC(=O)c3ccco3)c2)cc1	none (no result: PKA kinase inh, ROCK2 inh, JNK3 inh)
CCn1c(SCC(=O)N2CCOCC2)nc(O)cc1=O	PLK1 inh 71 | PLK1 inh conf inactive | TR-FRET interf inactive
Cc1ccc(-c2nc(CS(=O)CC(=O)NCCCN3CC(C)CC(C)C3)c(C)o2)cc1 (stereo not given)	PLK1 inh 76 | PLK1 inh conf inactive | TR-FRET interf inactive
CCOc1ncccc1C(=O)OCC(=O)c1cccs1	none (no result: PKA kinase inh, ROCK2 inh, JNK3 inh)
CC[N+]1(C)CCC(=C2c3ccccc3CC(=O)c3sccc32)CC1 (stereo not given)	none (no result: PKA kinase inh, ROCK2 inh, JNK3 inh)
CCOC(=O)c1c(C)n(C)c2ccc(OCC(O)CN3CCN(C)CC3)cc12 (stereo not given)	PLK1 inh 75 | PLK1 inh conf inactive | TR-FRET interf inactive
O=C(Nc1cccnc1)c1cnn2cccnc12	PLK1 inh 76 | PLK1 inh conf 63 | TR-FRET interf inactive
CC(C(=O)OCc1nnc(-c2ccccc2)o1)N1C(=O)c2ccccc2C1=O (stereo not given)	none (no result: ROCK2 inh, PLK1 inh, Plk1 PBD FP, FAK inh, JNK3 inh)
O=c1ccc2cc3c([nH]c4ccc(Br)cc43)oc-2c1O	PLK1 inh 71 | PLK1 inh conf inactive | TR-FRET interf inactive
NNc1ncnc2c1cnn2-c1ccccc1	PLK1 inh 75 (no result: PKA kinase inh, ROCK2 inh, JNK3 inh) | PLK1 inh conf 68 | TR-FRET interf inactive
COc1ccc(OC)c(/C(O)=C/C(=O)C(=O)Nc2ccccc2OC)c1	none (no result: PKA kinase inh, ROCK2 inh, JNK3 inh)
O=C(NCCCN1CCOCC1)c1cc(-c2ccc3c(c2)OCO3)nc2ccccc12	PLK1 inh 72 | PLK1 inh conf inactive | TR-FRET interf inactive
CCCCNCCCOc1cccc(Cl)c1Cl	none (no result: PKA kinase inh, ROCK2 inh, JNK3 inh)
O=C(Oc1cccc(N2C(=O)CCC2=O)c1)C1CC(=O)N(c2ccc(F)cc2)C1 (stereo not given)	none (no result: PLK1 inh, Plk1 PBD FP, FAK inh)
CCOc1ccc(-n2c(Cc3cc(=O)[nH]c(=O)[nH]3)nnc2SC(C)C)cc1	none
Cc1ccc(CSCC(=O)N2CCN(c3ccc(F)cc3)CC2)cc1	PLK1 inh 109 (no result: PKA kinase inh, ROCK2 inh, JNK3 inh) | PLK1 inh conf inactive | TR-FRET interf inactive
CC1Cc2ccccc2N1C(=O)c1cnc2n(c1=O)CCS2 (stereo not given)	PLK1 inh 70 | PLK1 inh conf inactive | TR-FRET interf inactive
CCc1cc(=O)oc2cc(OCC(=O)N(CC)CC)c(Cl)cc12	PLK1 inh 72 | PLK1 inh conf inactive | TR-FRET interf inactive
O=C(Nc1ccc2c(c1)oc1ccccc12)c1ccc2c(c1)OCO2	none
C=CCSc1nc(-c2ccccc2)c2cc(Cl)ccc2n1	PLK1 inh 78 (no result: PKA kinase inh, ROCK2 inh, JNK3 inh) | PLK1 inh conf inactive | TR-FRET interf inactive
OC(CN1C2=NCCCN2c2ccccc21)c1ccc(Cl)cc1 (stereo not given)	PLK1 inh 80 | PLK1 inh conf inactive | TR-FRET interf inactive
COc1ccc(-n2c(SCC(=O)NCc3ccco3)nc3c([nH]c4ccccc43)c2=O)cc1	none (no result: PKA kinase inh, ROCK2 inh, JNK3 inh)
Cc1ccc(-c2nc3s/c(=C\c4ccco4)c(=O)n3n2)cc1	none
CCC(C)Sc1nnc(Cc2cc(=O)[nH]c(=O)[nH]2)n1-c1ccc(F)cc1 (stereo not given)	PLK1 inh 72 | PLK1 inh conf inactive | TR-FRET interf inactive
CCOc1ccc(C2c3c(oc4ccccc4c3=O)C(=O)N2CCCN2CCOCC2)cc1OCC (stereo not given)	PLK1 inh 74 | PLK1 inh conf inactive | TR-FRET interf inactive
COc1ccccc1N1C(N)=NC(N)=NC1(C)C	PLK1 inh 79 | PLK1 inh conf inactive | TR-FRET interf inactive
Cc1cc(N)ccc1-n1c(C)ccc1C	none (no result: PLK1 inh, Plk1 PBD FP, FAK inh)
COc1cccc(C(=O)NCc2cn3ccsc3n2)c1	none
Nc1ncnc(Nc2ccccc2C(F)(F)F)n1	PLK1 inh 72 | PLK1 inh conf 70 | TR-FRET interf inactive
